# Test results: ChEMBL document CHEMBL4513216, “Probing the Open Global Health Chemical Diversity Library for Multistage-Active Starting Points for Next-Generation Antimalarials” (ACS Infect Dis, 2020)
# Screen size: about 65,000 compounds; about 2,100 (3.2%) showed an effect of 50% or more. The median lay at about -52%. Only a selection was taken, and strong results are over-represented in it overall.
# Tested on: Plasmodium falciparum
# Experiment: Screen against P. falciparum Asexual Blood Stage (ABS), at 5uM
# Format: functional, Dd2
# Conditions: tested at 5 uM
row,Compound,INHIBITION [%]
1,c1ccc(Oc2cccc(OC34CCCN(CC3)C4)c2)cc1 (stereo not drawn),76.9
2,Cc1nn(C)c(C)c1CN1CCNCC1,-133.5
3,CN(C)C(=O)c1ccc(-c2cccc3c2CCNC3)o1,-44.3
4,c1ccc(OC[C@H]2CCC[C@]23CN(Cc2nccs2)CCO3)nc1,6.16
5,Cc1cc2n(n1)CC(CNC1CCN(Cc3ccccc3C)CC1)CN2 (stereo not drawn),71
6,Cc1cnc(N2CCN3C[C@H](OCc4ccccn4)C[C@H]3C2)nc1,-24.1
7,CN1CCc2c(CNC(=O)c3nccn3C)cncc2C1,-77.8
8,C[C@@H]1C[C@@H]2CCN(Cc3ccncc3)C[C@H]2O1,-17.4
9,NCC1(c2cccc(C(F)(F)F)c2)CCCCC1,2.74
10,O=C(C1CC2(CCNCC2)CN1)N1CCN(c2cccc(Cl)c2Cl)CC1 (stereo not drawn),79.2
11,Cc1nc(CO[C@H]2CN(Cc3ccccn3)[C@@H]3CCCO[C@H]23)cs1,-44.2
12,O=S1(=O)N(c2ccccc2)C[C@H](O)[C@]12CCNC2,-88.5
13,Cc1ccc(-c2cn3c(n2)CO[C@@H](CNCc2nccn2C)C3)cc1,87.4
14,O=C1C[C@H]2[C@@H](CCN2Cc2ccccn2)N1CCN1CCOCC1,27.7
15,Cn1ccnc1CN1CC2(CCN(Cc3ccncc3)C2)C1,-45.8
16,CC(Cc1c(F)cccc1F)NC(=O)NCc1ncnn1C (stereo not drawn),-43.1
17,Cn1cccc1C(CNC(=O)COc1ccc(Cl)cc1Cl)N1CCCC1 (stereo not drawn),74.3
18,Cc1cc(CN2CCC(CNS(=O)(=O)c3ccc(Br)s3)CC2)c(C)o1,91.6
19,Cc1ccc(C)c(OCCNC(=O)[C@@H]2CCCCN2)c1,79.4
20,O=C1CC2(CCN(Cc3cccnc3)C2)CN1c1cncnc1 (stereo not drawn),-101
21,COc1cc(OC)c(C2SCC(=O)Nc3n[nH]cc32)cc1OC (stereo not drawn),-189
22,O=C(NCC1CC[C@@]2(CNCCOC2)O1)c1cccnc1 (stereo partly drawn),-65.9
23,CN1CCC(NCC(O)c2cccc(OCc3ccccc3)c2)CC1 (stereo not drawn),90.7
24,Cn1cnc(S(=O)(=O)N2C[C@H]3CN(Cc4cccnc4)C[C@H]3C2)c1,-85.8
25,Cc1cc(CN2CCc3nc(N4CCOCC4)nc(O)c3CC2)c(C)s1,77.6
26,Cc1cnn(CCNCC(O)COc2c(Cl)cccc2Cl)c1 (stereo not drawn),81.9

row,Compound,INHIBITION [%]
1,Cc1ccc(C(C)NCCc2nccn2Cc2ccccc2)o1 (stereo not drawn),80.7
2,Cc1nc(CO[C@@H]2CN(Cc3ccccn3)[C@@H]3COC[C@@H]32)cs1,-6.87
3,Fc1cccc(O[C@@H]2C[C@H]3CN(Cc4ccccn4)CCN3C2)c1,-29.8
4,O=C1NCC2(CCCN(Cc3ccncc3)C2)Oc2ccccc21 (stereo not drawn),-7.11
5,CC(C)(C)n1cc(C2=CCN(CCN3CCCCCC3)CC2)cn1,71.5
6,c1ccc(C2CCN(c3ncnc4c3CCNC4)CC2)cc1,74.4
7,O=C1C[C@H]2[C@H](CCN2Cc2ccccn2)N1CC1CC1,-90.1
8,Nc1cc(-c2c[nH]nc2C2CCCN2CCCc2ccccc2)ccn1 (stereo not drawn),77.3
9,O=C(NCc1ccccn1)[C@@]12CCO[C@@H]1CCN(C1CCCC1)C2,-21.2
10,CS(=O)(=O)N1CCC(Nc2ccc(C#N)c(C(F)(F)F)c2)CC1,-14.2
11,CC(C)C[C@H](N)COc1cccc(F)c1Oc1ccccc1,70.9
12,Cc1nc(O)cc(CNC(=O)CC[C@@H]2CCCN3CCCC[C@H]23)n1,-4.68
13,c1cnn(C[C@@H]2C[C@@H]3CN(CC4CC4)CC[C@@H]3N2c2nccs2)c1,89.9
14,Clc1cccc(C(NCc2ncc[nH]2)c2ccccn2)c1 (stereo not drawn),86.9
15,O=C(C1CCOCC1)N1CCC2(CCNCC2)C1,-36.9
16,C[C@@H]1CN(Cc2ccco2)CCN1C(=O)Cc1ccccc1F,-154
17,Cc1ccsc1CN(Cc1cccnc1)C1CC(C)(C)NC(C)(C)C1,81.4
18,COC(=O)N1CC2(CCNCC2)c2cc(Cl)ccc21,13.1
19,COc1c(C)cnc(CN(C)C2CCCCC2)c1C,76.7
20,c1ccc(CN2C[C@H]3CCC[C@@]3(COCC3CC3)C2)nc1,-64.4
21,OCCN1CCC(CNCc2ccccc2OC(F)(F)F)CC1,95.8
22,Cc1ncc2c(c1CNC(=O)C1(C)CCCO1)CCNC2 (stereo not drawn),-148
23,Cc1nc(NCC2CC2)nc2c1COCC21CCN(C)C1 (stereo not drawn),-73.6
24,c1cnc(N2CCCC3(CCN(CC4CCC4)C3)C2)nc1 (stereo not drawn),53.9
25,Cc1cc(CN2CC[C@H]3C[C@H](C(=O)N(C)C)O[C@@H]3C2)no1,-20.9
26,O=C1[C@H]2CN(Cc3ccoc3)C[C@H]2CN1Cc1cccnc1,-10

row,Compound,INHIBITION [%]
1,Cc1nn(-c2ccccn2)c2c1C(c1cnn(C)c1)SCC(=O)N2 (stereo not drawn),-90.8
2,CO[C@H]1CNC[C@@H]1NC(=O)c1cc(C)nc2c(C)cc(C)cc12,75.1
3,CN(Cc1nc(C2CC2)no1)C(=O)CN1CC(c2ccccc2)CC1=O (stereo not drawn),-52.4
4,Clc1cc(CN2CCCN3CCCC3C2)c2ncccc2c1 (stereo not drawn),89.5
5,O=C1[C@H]2CN(Cc3ccncc3)C[C@H]2CN1c1ccsc1,-92.9
6,CCC(CC)(CN)NC(C)c1ccccc1 (stereo not drawn),83.4
7,CCc1nc(-c2ccc(NC(=O)N3CCC4(CC3)OCCO4)cc2)no1,30.5
8,Cc1cccc(CO[C@@H]2CC[C@H]3[C@H]2OCCN3Cc2ccoc2)n1,-50.4
9,CCN1CC(=O)NCC12CCN(C(=O)c1ccno1)C2 (stereo not drawn),-7.44
10,OCC1CCCCN1c1ccc(-c2nc(-c3ccccc3F)no2)cn1 (stereo not drawn),75.5
11,O=C(C[C@@H]1COC[C@H]2CN(CC3CC3)C[C@@H]12)NCc1cccnc1,-75.7
12,CO[C@H]1CCN(S(=O)(=O)c2cccnc2)[C@@H]2CN(CC3CC3)C[C@H]12,31
13,Clc1ccccc1CNC(Cn1cncn1)c1ccccc1 (stereo not drawn),-8.41
14,Cc1ccc(C2(CN3CCN(Cc4cnc(C)n4C)CC3)CC2)cc1,95.4
15,CC(Cn1cccn1)NCCS(=O)(=O)c1ccccc1 (stereo not drawn),-87.3
16,CC(C)n1ccnc1C1CCCN(c2ccnc3ccccc23)C1 (stereo not drawn),84
17,Cc1ccc2nc(C)c(C)c(C(=O)N[C@H]3COC[C@@H]3N3CCCC3)c2c1,-47.2
18,CSc1nccc(N2CCN(C)C3(CCNC(=O)CC3)C2)n1 (stereo not drawn),-69.1
19,CCc1nc(N)nc(N2CCCC3(CCN(C)CC3)CC2)c1C,76.1
20,CCN1CCCC12CCN(Cc1cccnc1OC)CC2,-69.1
21,FC(F)CN1CCOC(Cn2cccn2)C1 (stereo not drawn),-69.4
22,N#Cc1cccc(OC23CCCN(CC2)C3)c1 (stereo not drawn),-31.3
23,CC(C)CN1CCC2(CC1)C(=O)Nc1ccc(C(=O)N(C)C)cc12,-21.2
24,O=S(=O)(C1CC1)N1CCC2(CCCN(Cc3ccccn3)C2)C1 (stereo not drawn),12.2
25,CN[C@@H](C)C(=O)N(Cc1cccc(C)c1)Cc1ccccc1OC,83.6
26,CCN1CCN(S(=O)(=O)c2cc(Cl)c(Cl)cc2C)CC1,70.9

row,Compound,INHIBITION [%]
1,CNC(=O)c1ccc2c(c1)C1(CCN(CC(C)C)CC1)C(=O)N2,-15.5
2,CC(C)c1noc(CN(Cc2cccnc2)C2CN3CCC2CC3)n1 (stereo not drawn),-90.3
3,c1ccc(OCC2C[C@@H]3[C@@H](C2)OCCN3Cc2ccoc2)nc1 (stereo partly drawn),12
4,OC(COCc1ccc(Cl)cc1)CN1CCC(c2ccn[nH]2)CC1 (stereo not drawn),70.9
5,O=C(Cc1ccsc1)N1C[C@@H]2OCCN(CC3CCCO3)[C@@H]2C1 (stereo partly drawn),-85.3
6,CCN1CCCN(S(=O)(=O)c2cc3ccccc3o2)CC1,84.3
7,c1cnc(N2CCOCC3(CN(Cc4cc[nH]n4)CCO3)C2)nc1 (stereo not drawn),-54.7
8,O=C1CSC(c2ccc(O)cc2)c2c(n(C3CCOCC3)[nH]c2=O)N1 (stereo not drawn),-92.3
9,COc1cc(CN(CCCN(C)C)Cc2ccccn2)cc2c1OCO2,80.6
10,Cc1cnn(CC(C)NCc2cccnc2)c1 (stereo not drawn),-41.2
11,COCCO[C@H]1COCCN(C2CCN(C)CC2)C1,-110
12,Cc1ccc(N2CC[C@@H]3CN(Cc4cccc(C)n4)C[C@@H]3C2)nn1,-27.5
13,CC(=O)N1C[C@H]2CNC[C@@]2(C(=O)NCCCOc2cccnc2)C1,-133
14,Cc1c(C(C)N)cnn1-c1cccc2ccccc12 (stereo not drawn),74.5
15,CCc1cc(CN(C)C(=O)CN2CC(Cc3ccccc3)CC2=O)on1 (stereo not drawn),-126
16,O[C@@]1(c2ccccn2)CC[C@H]2CN(Cc3ccccn3)C[C@H]21,-89.9
17,O=C(c1ccc(Cl)cc1-n1cnnn1)N1CCC2(CC1)OCCO2,-52.7
18,Cc1c(CN2CCCC(C(=O)c3ccc(C(C)(C)C)cc3)C2)cnn1C (stereo not drawn),57.9
19,COc1cccc(Cn2cc(C3=CCN(CC(=O)N(C)C)CC3)cn2)c1,-27.6
20,CC(C)CN1C[C@@H]2C[C@H](C(=O)NCc3cccnc3)[C@H](C1)O2,-83.7
21,CO[C@@H]1CC[C@H]2[C@H]1OCCN2CC1CC1,-30.3
22,Cc1noc(C)c1CN1CC[C@H]2C[C@H](c3ccncn3)O[C@@H]2C1,-66.9
23,CCN1CCCC(CNC(=O)C2(c3cc(C)cc(C)c3)CCC2)C1 (stereo not drawn),75.8
24,CC1CCN(CCNCc2cc(-c3ccccc3)cn3nnnc23)CC1,70.1
25,c1cnc(N2CCC3(CN(CC4CCOC4)C3)C2)nc1 (stereo not drawn),-15.6
